Data published in PubChem BioAssay (NCI).
Compounds without any hit were thinned out: in the full panel of roughly 79,000, 15% have a hit. Activity calls are given as the source filed them. No stated cut-off is given here; in the data, active means growth inhibition above about 70%; inactive means the rest.

Legend:
[1] = NCI Yeast Anticancer Drug Screen. Data for the rad50 strain (AID 155);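 further: 0% = growth of vehicle-only cultures of the same strain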; conditions: S. cerevisiae rad50 strain growth inhibition; at 50.0 µM; active compounds read high
Procedure, shortened: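 Relative growth inhibition (compound vs vehicle) was measured in yeast with a defined repair-gene alteration.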

[2] = NCI Yeast Anticancer Drug Screen. Data for the mec2-1 strain (AID 157); conditions: S. cerevisiae mec2-1 strain, at 50.0 µM, active compounds read high
Procedure, shortened: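 Mutant yeast (mec2-1) grown with compound; growth inhibition relative to vehicle control reported.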

[3] = NCI Yeast Anticancer Drug Screen. Data for the sgs1 mgt1 strain (AID 161);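 further: 0% = growth of cultures given vehicle only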; conditions: S. cerevisiae sgs1 mgt1 strain, at 50.0 µM, active compounds read high
Procedure, shortened: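 This yeast growth screen uses a strain with defined DNA-repair lesions; compound-treated growth is compared with vehicle-treated growth.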

[4] = NCI Yeast Anticancer Drug Screen. Data for the cln2 rad14 strain (AID 165);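 further: 0% = growth equal to vehicle treated cultures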; conditions: S. cerevisiae cln2 rad14 strain, at 50.0 µM, active compounds read high
Procedure, shortened: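 Readout is yeast growth inhibition versus vehicle-treated controls, using a strain with cln2 and rad14 alterations exposed to compound.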

[5] = NCI Yeast Anticancer Drug Screen. Data for the bub3 strain (AID 167); conditions: S. cerevisiae bub3 mutant strain, at 50.0 µM, active compounds read high
Procedure, shortened: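 Screening used yeast with an engineered genetic alteration affecting cell cycle control. Compound-exposed cultures were compared with vehicle cultures, and reduced growth was taken as inhibition.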

[6] = NCI Yeast Anticancer Drug Screen. Data for the mlh1 rad18 strain (AID 175); conditions: S. cerevisiae mlh1 rad18 strain growth inhibition; at 50.0 µM; active compounds read high
Procedure, shortened: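 Genetically defined yeast (DNA repair-deficient) exposed to compounds; growth inhibition determined relative to vehicle.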

Measured: growth inhibition

C=C1C(=O)SC(=NCc2ccccc2)N1C
inactive: [1] 24.4% | [2] 16.4% | [3] 19.9% | [4] 19.9% | [5] 0% | [6] 25.8%

OCCCc1nc2ccccc2[nH]1
inactive: [1] -10.3% | [2] -21.8% | [3] -15.1% | [4] 8.85% | [5] -17.7% | [6] 11.1%

Nc1ccc(S(=O)(=O)n2cccc2)cc1
inactive: [1] -8.9% | [2] 1.2% | [3] -19.9% | [4] -6.4% | [5] -9.25% | [6] -10.5%

Fc1cccc2nc(-c3ccccc3)cc(OCc3ccccc3)c12
inactive: [1] 0.9% | [2] 8.3% | [3] -30.6% | [4] -1% | [5] 11.8% | [6] -3.4%

COC(=O)/C(=C\c1ccccc1[N+](=O)[O-])c1ccc2c(c1)OCO2
inactive: [1] 23.6% | [2] -10.1% | [3] 3.2% | [4] -38.5% | [5] 9.6% | [6] 14.4%

CC(=O)OCC1COC(C)(c2ccccc2)O1 (configuration not stated)
inactive: [1] 4.65% | [2] 0.3% | [3] -6.65% | [4] 3.7% | [5] 4.15% | [6] -9.55%

COc1cc2c(c3c1c(=O)c1ccccc1n3C)C=CC(C)(C)O2
inactive: [1] 10.9% | [2] -13.9% | [3] 22.7% | [4] 11.2% | [5] 4.75% | [6] 9.9%

N#CC(C#N)c1c(F)c(F)c(C(F)(F)F)c(F)c1F
inactive: [1] 10.4% | [2] -4.6% | [3] 34.9% | [4] -8.95% | [5] -9.9% | [6] -0.65%

CCCCNC(C)(C)CSS(=O)(=O)O
inactive: [1] -12.9% | [2] -23.3% | [3] -22.2% | [4] -59.8% | [5] 4.1% | [6] -14.6%

c1ccc(CC2CCCC(Cc3ccccc3)N2)cc1 (configuration not stated)
inactive: [1] -1.25% | [2] -16.4% | [3] -5.55% | [4] -49.3% | [5] 16.1% | [6] 5.1%

O=S(=O)(c1ccccc1)C1(Sc2ccccc2)CC(Br)[C@@H](Br)C1 (some centres not stated)
inactive: [1] 21.9% | [2] 7.3% | [3] 25.5% | [4] 8% | [5] -6.65% | [6] -5.55%

CC(C)=CC1C(C(=O)SCc2cc3c(cc2Br)OCO3)C1(C)C (configuration not stated)
inactive: [1] 0.95% | [2] -6.05% | [3] -10.2% | [4] 6.25% | [5] 5.6% | [6] 6.5%

Cc1cccc(C)c1NC(=O)Nc1ccc(C(=O)O)cc1
inactive: [1] -8.6% | [2] 31.7% | [3] 2.5% | [4] -15.8% | [5] 22.6% | [6] 11.4%

O=S(=O)(SC(S(=O)(=O)c1ccccc1)S(=O)(=O)c1ccccc1)c1ccccc1
active: [5] 72.6%
inactive: [1] 13.2% | [2] 9.35% | [3] 39.4% | [4] 1% | [6] 39.2%

CS(=O)(=O)OCCOc1ccccc1
inactive: [1] 1.15% | [2] -0.45% | [3] 0.95% | [4] -32% | [5] 9.15% | [6] 8.05%

O=C(Nc1cc(Cl)ccc1Cl)c1ccc(Cl)cc1
inactive: [1] -1.3% | [2] -14.5% | [3] 4.45% | [4] -44% | [5] -9.7% | [6] -12.7%

CCC1(c2ccccc2)SC(N)=NC1=O (configuration not stated)
inactive: [1] 2.15% | [2] 2.75% | [3] -12.8% | [4] -8.45% | [5] 1.05% | [6] -0.6%

NC(=NC1CCCCC1)/N=C(/N)Nc1ccc(Cl)cc1
inactive: [1] 26.8% | [2] 0.2% | [3] 5% | [4] -29.6% | [5] 4.7% | [6] 14.4%

CC(O)c1ccc(N=NN(C)C)cc1 (configuration not stated)
inactive: [1] -2.5% | [2] 2.75% | [3] -3.15% | [4] -1.55% | [5] 0% | [6] 21.2%

CN=[N+]([O-])c1ccccc1
inactive: [1] 1.75% | [2] 17.9% | [3] 4.35% | [4] 15.2% | [5] 10.9% | [6] 1.6%

COC(=O)c1cc(=O)n(C)[nH]1
inactive: [1] -0.55% | [2] 4.7% | [3] 0.75% | [4] -58.2% | [5] 6.65% | [6] -1.05%

O=C(SCCN1CCCC1)C(O)(c1ccccc1)C1CCCC1 (configuration not stated)
inactive: [1] 14.8% | [2] -6% | [3] -5.3% | [4] -7.95% | [5] -2.35% | [6] 11.7%

O=C(NNc1nc(CCl)cs1)c1ccccc1Cl
inactive: [1] -0.15% | [2] -31.6% | [3] 4.75% | [4] 7.35% | [5] -11.1% | [6] -11.6%

CCOC1C(Br)Cn2c(=O)c3cc4ccccc4cc3c(=O)n2C1C (configuration not stated)
inactive: [1] 61.2% | [2] 8.15% | [3] 21.6% | [4] 44.3% | [5] 33.6% | [6] 33.2%

NCc1ccccc1
inactive: [1] -2.5% | [2] 7.75% | [3] -2.2% | [4] -41.4% | [5] -18.9% | [6] -3.85%

O=C(O)c1c(CN2CCOCC2)c(O)c(O)c(O)c1CN1CCOCC1
inactive: [1] -1.2% | [2] 0.15% | [3] -7.1% | [4] -2.3% | [5] 1.3% | [6] 5.5%

CC(C)C(=O)NCc1ccccc1Sc1ccccc1CNC(=O)C(C)C
inactive: [1] -13.8% | [2] 6.1% | [3] -18.5% | [4] -10% | [5] 1.4% | [6] -0.7%

COC1=CC(=C(c2ccc(O)c(OC)c2)c2ccc(O)c(OC)c2)C=CC1=O
inactive: [1] -2.75% | [2] -6.95% | [3] -2.55% | [4] 4.4% | [5] -22.4% | [6] -31.9%

CCOc1ccc(/C=C/c2ccc3ccccc3[n+]2C)cc1OCC
inactive: [1] 16.1% | [2] 9% | [3] -5.3% | [4] -14% | [5] -1.35% | [6] 19.7%

Cc1c(C(=O)O)c(-c2ccc([N+](=O)[O-])cc2)c(C=O)n1-c1ccccc1
inactive: [1] -4.9% | [2] 10.9% | [3] 3.3% | [4] -8.5% | [5] 25.7% | [6] 22.9%

CCCc1cc2c3c(c(=O)oc2cc1O)CCCCC3
inactive: [1] -17.9% | [2] 19.4% | [3] 4.7% | [4] -22.5% | [5] -9.8% | [6] -14.3%

NC(=S)NN/C=C(\C=Nc1ccccc1)[N+](=O)[O-]
inactive: [1] 8.15% | [2] -3.3% | [3] 4.15% | [4] 0.4% | [5] 0.15% | [6] 1%

Cc1cc(C(=O)O)c(C#N)c(=O)n1C
inactive: [1] -1.55% | [2] 5.3% | [3] -12.6% | [4] -13.6% | [5] -12% | [6] 8.55%

Nc1ncnc(N)c1NC(=O)c1ccccc1
inactive: [1] -16.4% | [2] -19.6% | [3] -24.4% | [4] -21.4% | [5] 3.25% | [6] 14.6%

NC(=O)[C@H]1CC2CCC1C2 (some centres not stated)
inactive: [1] 6.75% | [2] -1.75% | [3] 3.4% | [4] 5% | [5] 11.3% | [6] 6%

CCOC(=O)/C(Cc1ccccc1[N+](=O)[O-])=N/O
inactive: [1] 6.7% | [2] 2.85% | [3] 8.65% | [4] -13.4% | [5] 12.3% | [6] 26.6%

COc1cnn(-c2ccccc2)c(=O)c1Cl
inactive: [1] -1.4% | [2] -7.35% | [3] -1.85% | [4] -3.7% | [5] 0.8% | [6] -13.9%

CCCCCCCCCCCCCCCCCC(=O)N1C(=O)c2ccccc2C1=O
inactive: [1] 22.6% | [2] 2.35% | [3] 6.75% | [4] -8.85% | [5] -2.65% | [6] 29.9%

CCOC(=O)N1CCN(P(=O)(Nc2ccc3nc(NC(=O)OC)[nH]c3c2)Oc2ccccc2)CC1 (configuration not stated)
inactive: [1] -38.5% | [2] -6.9% | [3] 0.55% | [4] -9.4% | [5] -9.65% | [6] -37.1%

O=P(O)(OCC(Br)CBr)OCC(Br)CBr (configuration not stated)
inactive: [1] -12.4% | [2] -7.05% | [3] 11.2% | [4] -45% | [5] 1.75% | [6] 23.8%

CCOC(=O)CC(=O)C(=O)OCC
inactive: [1] 2.05% | [2] -4.75% | [3] -4.8% | [4] -25.6% | [5] -18% | [6] -27.2%

CCCCCCC(c1ccc(N(C)C)cc1)c1ccc(N(C)C)cc1
inactive: [1] -6.95% | [2] 15.7% | [3] -4.45% | [4] 13.1% | [5] 24.9% | [6] 29.9%
